Results as given in PubChem BioAssay AID1117361 (Southern Research Institute, 2015).
Hit rate of the full screen: of about 3,600 compounds, about 900 (25%) were called active. A selection follows. Entries that show only a call come without a potency. Potency and affinity values are given separately. A number with no mark means an inactive call. How the calls were made is not given here.

What follows are molecules tested against Protein Tat (Human immunodeficiency virus type 1 group M subtype B (isolate HXB2)) (UniProt P04608) (assay: inhibitors of Tat binding to TAR RNA, dose response, counter-screen for Vif-APOBEC3G degradation inhibitor project, biochemical, fluorescence polarization, FAM-labeled TAR RNA (AID 1117361)). Settings: outcome: dose series up to 100 µM unless noted; series mostly up to 100 µM; inhibition: at the top concentration.

SMILES | outcome | inhibition [%]
O=C(NCC1CCCO1)c1c(O)c2c([nH]c1=O)CCCC2 (stereo unspecified) | inactive | 
CC[n+]1c(/C=C2\C=C(C)CC(C)(C)C2)sc2ccccc21 |  | 9.02
CCC(C)NC(=O)CSc1ccc(S(=O)(=O)N2CCN(Cc3ccccc3)CC2)cn1 (stereo unspecified) | inactive | 
Cc1csc(NC(=O)CCSCCc2ccccn2)n1 | inactive | 
CCOc1ccc(NC(=S)/C(=C(\[O-])c2ccc(C)c([N+](=O)[O-])c2)[n+]2ccccc2)cc1 |  | 16.2
C=C(C)COc1ccc2c(C)c(C)c(=O)oc2c1OCC(=C)C |  | 3.38
COc1ccc(NC(=O)CN(C)S(=O)(=O)c2ccc3c(c2)CCC(=O)N3)c(OC)c1 |  | 3.38
Cn1c(SCC(=O)N2CCCC2)nc2ccccc2c1=O | inactive | 
CCC(Sc1nc2c(c(=O)n1CC)SC(C)C2)C(=O)OC (stereo unspecified) |  | 4.05
CC(=O)NCCn1c(SCC(=O)Nc2ccc(C)cc2)nc2ccccc2c1=O | inactive | 
Cc1noc(NS(=O)(=O)c2ccc(NC(=O)CSc3nnc(-c4ccccc4)n3C3CCCCC3)cc2)c1C | inactive | 
Cc1nc(NCc2ccccc2)c2cc[nH]c2n1 | inactive | 
Cc1cc(C)n(CC(O)CN2c3ccccc3Sc3ccccc32)n1 (stereo unspecified) | inactive | 
CC1CCCCN1Cc1ccc(N(C)C)cc1 (stereo unspecified) |  | 2.7
Cc1ccc(C(=O)Nc2cccnc2)cc1NC(=O)c1ccco1 | inactive | 
O=C(Nc1cccc(C(F)(F)F)c1)c1cccnc1NCCc1ccccc1 | inactive | 
O=C(Nc1ccccc1)c1ccc2nc(-c3ccco3)c(-c3ccco3)nc2c1 | inactive | 
O=C(NN=C1CCCC1)C(=O)Nc1cccc(C(F)(F)F)c1 | inactive | 
COC(=O)C1=C(C)Nc2ncnn2C1c1ccc(OC(=O)c2ccccc2)cc1 (stereo unspecified) |  | 7.43
CC(=O)c1ccccc1NC(=O)COC(=O)CN1C(=O)C2CCCCC2C1=O (stereo unspecified) |  | 3.3
COCCn1c(-c2ccc(OC)cc2)nc2ccccc21 | inactive | 
N#Cc1cn(CCOc2ccccc2F)c2ccccc12 | inactive | 
Cc1ccc(C(=O)N2c3ccc(F)cc3CCC2C)o1 (stereo unspecified) |  | 10.9
COC(=O)COc1ccc(S(=O)(=O)NCc2ccco2)cc1Cl |  | 0.68

SMILES | outcome | inhibition [%]
CC(Cc1c[nH]c2ccccc12)C(=O)NCc1ccco1 (stereo unspecified) |  | 5.68
CN(C)CCNc1oc(COc2ccc(Cl)cc2)nc1C#N |  | 11.6
O=C(NNC(=O)c1cc(OCC(F)(F)F)ccc1OCC(F)(F)F)c1cccc(C(F)(F)F)c1 | inactive | 
Cc1cc(-n2c(C)cc(C(=O)COC(=O)CN=C3NS(=O)(=O)c4ccccc43)c2C)no1 |  | 11.5
O=C1CCCC2=C1C(c1ccsc1)CC(=O)N2c1ccccc1 (stereo unspecified) |  | 7.43
COC(=O)C1(C(=O)OC)NOC2C(=O)N(c3ccccc3)C(=O)C21 (stereo unspecified) |  | 0.68
O=C(c1cccc(S(=O)(=O)N2CCCC2)c1)N1CCOCC1 | inactive | 
COc1ccc(OCCOC(=O)c2cc(S(=O)(=O)N3CCOCC3)c(Cl)cc2Cl)cc1 |  | 5.01
COc1ccc(CN2CCSCC2)cc1C |  | 2.34
O=C(O)c1cc(Nc2cc(Cl)c3nonc3c2[N+](=O)[O-])ccc1O | inactive | 
CCC(=O)OCCNc1cc(Sc2nc3ccccc3[nH]2)c2nonc2c1[N+](=O)[O-] |  | 8.25
O=[N+]([O-])c1c(Nc2ccccc2O)cc(Cl)c2nonc12 | inactive | 
CN(CCO)c1cc(Sc2nc3ccccc3s2)c2nonc2c1[N+](=O)[O-] | inactive | 
C=CCSc1nnc(-c2ccc(Cl)cc2Cl)o1 | inactive | 
O=C1N=NC2=C1c1c3ccccc3c(O)n1CC2 | inactive | 
N#CC1=C(Nc2ccccc2)SC=C(c2ccc(Br)cc2)N=C1N1CCOCC1 |  | 18.2
Cc1onc(-c2ccccc2Cl)c1C(=O)N1CCN(c2cccc(Cl)c2)CC1 | inactive | 
CC(NC(=O)CN(C)Cc1nc2ccccc2c(=O)[nH]1)c1ccccc1 (stereo unspecified) |  | 0.68
COc1ccc(CC(=O)OCn2nnc3ccccc3c2=O)cc1 | inactive | 
Cc1ccc(CNC(=O)C2CCCN(S(=O)(=O)c3cnc[nH]3)C2)cc1 (stereo unspecified) | inactive | 
COCCn1c(SCC(=O)N2CCC(C)CC2)nc2ccccc2c1=O | inactive | 
COc1ccc(/C=N/NC(=O)CNc2n[nH]c(=O)[nH]c2=O)cc1OC |  | 28
O=C(Nc1nc2n(n1)C(c1ccccc1)CC(c1ccc(Cl)cc1)N2)c1ccco1 (stereo unspecified) |  | 2.7
COc1cccc(-c2nc3cc(C)ccc3o2)c1 |  | 4.73

SMILES | outcome | inhibition [%]
Cc1nc2nc(-c3ccccc3)cn2nc1C |  | 20.9
CON(c1nc(N(C)C)nc(N(C)C)n1)S(=O)(=O)c1ccccc1Cl |  | 1.35
O=C(Cn1nc(-c2ccc(Cl)cc2)ccc1=O)NCc1ccc2c(c1)OCO2 | inactive | 
O=S(=O)(c1ccc(Cl)s1)N1CCN(Cc2ccccc2)CC1 |  | 8.11
CC1CCN(Cc2cnc(Cl)s2)CC1 |  | 4.05
CCCCSc1nc2sc3c(c2c(=O)[nH]1)CCC3 | inactive | 
CCn1c(SCC(=O)OC)nc2sc3c(c2c1=O)CCC3 |  | 1.67
Cc1nn(C)cc1CNC(=O)C1C2CCC(C2)C1C(=O)O (stereo unspecified) | inactive | 
CCN1C(=O)CS/C1=C(\C#N)S(=O)(=O)c1ccccc1 | inactive | 
Clc1ccc(CSCCc2ccncc2)cc1 | inactive | 
COC1=C(Br)C(=O)c2nc(C)ccc2C1=O | inactive | 
COC1=C(N)C(=O)c2nc(C)ccc2C1=O |  | 19.7
CCOC(=O)C1(Cc2ccc(OC)cc2)CCN(C(=O)Cc2cccnc2)CC1 |  | 1.65
COC(=O)C(Cc1c[nH]c2ccccc12)NC(=O)C(C)C (stereo unspecified) | inactive | 
Cc1ccc(CNC(=O)CCC2CCCN(Cc3cc4ccccc4o3)C2)o1 (stereo unspecified) |  | 14.8
Cc1ccc(CCNC(=O)C2CCCN(S(=O)(=O)c3c(C)noc3/C=C/N(C)C)C2)cc1 (stereo unspecified) | inactive | 
Cc1ccc(S(=O)(=O)c2c(N)n(NC(=O)C3CC3)c3nc4ccccc4nc23)cc1 | inactive | 
Cc1ccc(C)c(CN2C(=O)C(C)Oc3ccc(C)cc32)c1 (stereo unspecified) | inactive | 
CC1(C)Cc2c(c(=S)nc(-c3ccccc3)n2CCCN2CCOCC2)CO1 |  | 0.68
C=CCN=c1scc(C)n1/N=C/c1ccc(O)c(O)c1 |  | 3.3
COc1ccc(Cl)cc1N(CC(=O)Nc1ccc2c(c1)OCO2)S(C)(=O)=O | inactive | 
COC(=O)c1cccc(NC(=O)NC2CCCN2S(=O)(=O)c2ccc(Cl)cc2)c1 (stereo unspecified) |  | 1.35
CS(=O)(=O)N(C(=O)NC(=O)NC1CCS(=O)(=O)C1)C1CCCCC1 (stereo unspecified) | inactive | 
